This is an account of results in PubChem BioAssay (Tox21).

Results filed as inconclusive are left out. Activity calls are given as the source filed them. Unless noted, calls come from the whole dose curve; as a rule, active = well fitted curve in the direction sought with a large enough effect in the repeat runs; inconclusive = weak or mixed curves; inactive = no such curve, though single readings can be large; an effect the other way counts as inactive or inconclusive.

The nature of experiment [1]: qHTS RealTime-Glo MT Cell Viability Assay in HEK293 cells - 0 hour (AID 1224880). Note: top concentration of the series differs between compounds; nearly all actives have a fitted effect of over 45% in size. A digest of the protocol:
(§1)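 Kinetic, non-lysing viability readout. Seed HEK293 (600/well) with reagent, incubate 5 h at 37 C/5% CO2, pin 23 nL compound in DMSO, incubate at 37 C, read luminescence at 0, 8, 16, 24, 32, 40 h.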
(In qHTS, concentration-response curves come from the screen itself.)

Experiment [2] can be described thus: A CellTox Green Cytotoxicity Assay to monitor cytotoxicity in HEK293 cells - 32 hour (AID 1224881). Note: nearly all actives have a fitted effect of over 40% in size. Note: potency is the fitted concentration of half-maximal effect. A digest of the protocol:
(§2)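 Real-time, in one plate: 600 HEK293 cells/well with dead-cell DNA dye, pinned compound after 5 h, 37 C incubation over 40 h; viable cells give no appreciable fluorescence.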

Experiment [3] can be described thus: A CellTox Green Cytotoxicity Assay to monitor cytotoxicity in HepG2 cells - 0 hour (AID 1224882). Note: nearly all actives have a fitted effect of over 35% in size. Note: potency is the fitted concentration of half-maximal effect. A digest of the protocol: (§3)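 Cytotoxicity was tracked as dead-cell DNA fluorescence in HepG2 cells treated with test compounds at 37 C; each time-point value comes from one kinetic series spanning 0, 8, 16, 24, 32 and 40 h.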
Experiment [4] is described as follows: A CellTox Green Cytotoxicity Assay to monitor cytotoxicity in HepG2 cells - 32 hour (AID 1224883). Note: nearly all actives have a fitted effect of over 50% in size. Note: potency is the fitted concentration of half-maximal effect. Summed up: as §3
A short description of experiment [5]: A CellTox Green Cytotoxicity Assay to monitor cytotoxicity in HEK293 cells - 8 hour (AID 1224884). Note: nearly all actives have a fitted effect of over 35% in size. Note: potency is the fitted concentration of half-maximal effect. Summed up: as §2
A short description of experiment [6]: qHTS RealTime-Glo MT Cell Viability Assay in HepG2 cells - 16 hour (AID 1224885). Note: nearly all actives have a fitted effect of over 50% in size. A digest of the protocol: (§4)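 Luminescence read-out: viable HepG2 cells reduce a prosubstrate to a NanoLuc substrate, giving a signal proportional to live cell number. Reads taken at 0, 8, 16, 24, 32 and 40 h of compound exposure at 37 C.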
A short description of experiment [7]: qHTS RealTime-Glo MT Cell Viability Assay in HEK293 cells - 8 hour (AID 1224887). Note: top concentration of the series differs between compounds; nearly all actives have a fitted effect of over 50% in size. A digest of the protocol:
as §1

Experiment [8] in a line: A CellTox Green Cytotoxicity Assay to monitor cytotoxicity in HEK293 cells - 16 hour (AID 1224888). Note: nearly all actives have a fitted effect of over 35% in size. Note: potency is the fitted concentration of half-maximal effect. Summed up: as §2
Experiment [9] in a line: qHTS RealTime-Glo MT Cell Viability Assay in HepG2 cells - 0 hour (AID 1224889). Note: nearly all actives have a fitted effect of over 50% in size. Summed up:
as §4

Experiment [10] in a line: A CellTox Green Cytotoxicity Assay to monitor cytotoxicity in HepG2 cells - 8 hour (AID 1224890). Note: nearly all actives have a fitted effect of over 45% in size. Note: potency is the fitted concentration of half-maximal effect. Summed up: as §3
Experiment [11] is described as follows: qHTS assay to identify small molecule antagonists of the estrogen receptor alpha (ER-alpha) signaling pathway using the BG1 cell line in the presence of 0.1 nM 17-beta-estradiol - cell viability counter screen (AID 1259241). Note: nearly all actives have a fitted effect of over 40% in size. Note: potency is the fitted concentration of half-maximal effect. A digest of the protocol: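 Measures cytotoxicity alongside the ER-alpha antagonist readout: VM7Luc4E2 cells, charcoal-stripped serum, 0.1 nM 17beta-estradiol final, 22 hr compound incubation at 37C, CellTiter-Fluor fluorescence.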

A short description of experiment [12]: qHTS assay to identify small molecule antagonists of the androgen receptor (AR) signaling pathway using the MDA cell line in the presence of 0.5 nM R1881 - cell viability counter screen (AID 1259242). Note: nearly all actives have a fitted effect of over 45% in size. Summed up: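 Cells seeded at 3,000/well and allowed 5 hr at 37C, 0% CO2 before compound transfer and R1881 (0.5 nM final) addition; 16 hr later, live-cell protease fluorescence indicated cytotoxicity.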

Experiment [13] concerns the target Estrogen receptor (Homo sapiens) (UniProt P03372). In words: qHTS assay to identify small molecule antagonists of the estrogen receptor alpha (ER-alpha) signaling pathway using the BG1 cell line in the presence of 0.1 nM 17-beta-estradiol (AID 1259244). Note: nearly all actives have a fitted effect of over 50% in size. Note: potency is the fitted concentration of half-maximal effect. Summed up: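 Luciferase signal from VM7Luc4E2 ERE-reporter cells, co-dosed with test compound and 0.1 nM final 17beta-estradiol for 22 h, read with ONE-Glo.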

The nature of experiment [14]: qHTS assay to identify small molecule HDAC inhibitors (AID 1259364). Note: potency is the fitted concentration of half-maximal effect.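 Note: wild-type HCT-116 cells with endogenous class I/II HDAC activity; nearly all actives have a fitted effect of over 45% in size.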 Summed up:
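HCT-116 wt cells, 1,500/well, overnight attach. Compounds (DMSO) 2 h, 37 °C. HDAC-Glo I/II, 30 min RT. Luminescence.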

Experiment [15] can be described thus: qHTS assay to identify small molecule HDAC inhibitors - cell viability counter screen (AID 1259365). Note: nearly all actives have a fitted effect of over 50% in size. Note: potency is the fitted concentration of half-maximal effect. A digest of the protocol: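 Following a 2hr exposure of overnight-plated wild-type HCT-116 cells to DMSO-delivered compounds, CellTiter-Glo was added and luminescence recorded after 30min at room temperature.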
Experiment [16] is described as follows: qHTS assay to identify small molecule agonists of the sonic hedgehog signaling (Shh) pathway - cell viability counter screen (AID 1259366). Note: nearly all actives have a fitted effect of over 50% in size. Note: potency is the fitted concentration of half-maximal effect. Summed up: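 After a 4hr attachment at 37C, NIH/3T3 cells bearing an integrated Gli1-driven luciferase reporter were dosed with compounds. Treatment lasted 24hr, with the final hour including CellTiter-Fluor for a fluorescence viability measurement.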

The nature of experiment [17]: qHTS assay to identify small molecule antagonists of the sonic hedgehog signaling (Shh) pathway - cell viability counter screen (AID 1259367). Note: nearly all actives have a fitted effect of over 55% in size. Note: potency is the fitted concentration of half-maximal effect. A digest of the protocol: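 Conditioned medium drove Shh signaling in 3T3 Gli1-Luc cells exposed to compounds at 37C and 5% CO2. Viability was determined from CellTiter-Fluor fluorescence, with reagent incubated 1 hr after 23 hr of treatment.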

The nature of experiment [18]: qHTS RealTime-Glo MT Cell Viability Assay in HEK293 cells - 24 hour (AID 1224886). A digest of the protocol: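 Nonlytic real-time viability readout: viable cells convert prosubstrate to NanoLuc substrate, giving luminescence proportional to live cell number. HEK293, 600 cells/well, compound added after 5 h, continuous culture at 37 C.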
A short description of experiment [19]: qHTS assay to identify small molecule phospholipidosis (PLD) inducers (AID 1259344; active = well fitted curve in the direction sought with a large enough effect; an effect the other way counts as inactive or inconclusive). Summed up:
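After 4 h attachment on collagen I, HepG2 cells were dosed with compound alongside LipidTOX Red, kept 24 h at 37 C, fixed, and imaged for lamellar phospholipid pits.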

Sequence of Estrogen receptor (Homo sapiens) (P03372 whole entry, looked up): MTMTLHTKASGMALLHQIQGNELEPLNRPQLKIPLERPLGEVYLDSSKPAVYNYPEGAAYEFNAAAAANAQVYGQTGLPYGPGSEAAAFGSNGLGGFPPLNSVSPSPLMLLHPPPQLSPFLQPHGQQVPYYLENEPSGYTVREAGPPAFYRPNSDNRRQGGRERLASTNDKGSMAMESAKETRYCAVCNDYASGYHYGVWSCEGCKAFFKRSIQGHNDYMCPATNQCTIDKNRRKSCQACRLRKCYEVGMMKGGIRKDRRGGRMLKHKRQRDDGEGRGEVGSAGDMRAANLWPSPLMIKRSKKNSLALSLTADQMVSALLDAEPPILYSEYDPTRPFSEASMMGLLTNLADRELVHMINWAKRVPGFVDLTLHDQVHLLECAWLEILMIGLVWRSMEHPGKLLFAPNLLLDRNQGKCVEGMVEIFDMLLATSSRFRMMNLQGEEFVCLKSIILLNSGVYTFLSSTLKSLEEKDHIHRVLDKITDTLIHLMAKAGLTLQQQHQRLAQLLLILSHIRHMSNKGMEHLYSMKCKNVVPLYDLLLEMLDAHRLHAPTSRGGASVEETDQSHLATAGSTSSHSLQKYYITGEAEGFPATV

Take `CC(C)(O)CCc1ccccc1`: the Potency entry in experiment [1], in [2], in [3], in experiment [4], in [5] and in experiment [6] was “inactive” throughout. Further, the Potency entry in [7], in experiment [8], in [9], in experiment [10], in experiment [11] and in experiment [12] was “inactive” each time. In addition, the Potency entry in [13], in experiment [14], in experiment [15], in [16] and in [17] was “inactive” throughout.
In the case of `CC(CCc1ccc(O)cc1)NCCc1ccc(O)c(O)c1` (configuration not stated), the Potency result in experiment [1], in [2], in experiment [3], in experiment [4], in experiment [5] and in experiment [6] was “inactive” each time. In addition, the Potency entry in experiment [18], in [8], in [9], in [10], in experiment [11] and in experiment [12] was “inactive” throughout. In addition, the Potency result in experiment [13], in experiment [19], in experiment [14], in [15], in [16] and in experiment [17] was “inactive” each time.
For the compound `O=C(c1ccccc1)C1CCC1`, the Potency result in experiment [1], in experiment [6], in experiment [7], in experiment [9], in [11] and in experiment [12] was “inactive” in each case. Further, the Potency entry in [13], in experiment [14], in experiment [15], in experiment [16] and in [17] was “inactive” each time. In addition, the Potency in [2] is 24.5 µM (active); in [3], 38.9 µM (active); in [4], 38.9 µM (active); in experiment [5] it was 38.9 µM (active); in experiment [8], 27.5 µM (active); in experiment [10], 38.9 µM (active).
In the case of `O=C(O)c1cccc(Oc2ccccc2)c1`, the Potency entry in experiment [1], in experiment [2], in experiment [3], in experiment [4], in [5] and in [6] was “inactive” each time. Moreover, the Potency entry in experiment [18], in [8], in [9], in experiment [10], in [11] and in [12] was “inactive” in each case. Also, the Potency entry in experiment [13], in experiment [14], in experiment [15], in experiment [16] and in experiment [17] was “inactive” throughout.
`COC(=O)Nc1nc2ccc(C(=O)C3CC3)cc2[nH]1`: the Potency result in [1], in experiment [2], in [3], in experiment [5], in experiment [6] and in experiment [7] was “inactive” each time. Besides, the Potency result in [8], in [9], in [10], in [11], in experiment [12] and in experiment [13] was “inactive” each time. For the same compound, the Potency result in experiment [15] and in [16] was “inactive” throughout. The Potency in experiment [4] was 0.952 µM (active); in experiment [14], 23.7 µM (active).
In the case of `CCN(Cc1cccc(S(=O)(=O)O)c1)c1ccc(C(=C2C=CC(=[N+](CC)Cc3cccc(S(=O)(=O)O)c3)C=C2)c2ccccc2S(=O)(=O)[O-])cc1`, the Potency result in [1], in [2], in experiment [3], in experiment [4], in experiment [5] and in experiment [6] was “inactive” throughout. The Potency entry in [7], in experiment [8], in [9] and in experiment [10] was “inactive” throughout. Besides, the Potency was 19.4 µM (active) in experiment [11]; 12.2 µM (active) in [13]; 6.14 µM (active) in [14]; 12.2 µM (active) in [15]; 27.4 µM (active) in [16]; 17.3 µM (active) in experiment [17].
For the compound `CC(C)c1ccc(C#N)cc1`, the Potency result in experiment [1], in experiment [2], in experiment [3], in [4], in experiment [5] and in [6] was “inactive” in each case. In addition, the Potency result in experiment [7], in experiment [8], in experiment [9], in [10], in [11] and in [12] was “inactive” in each case. Further, the Potency result in experiment [14], in experiment [15], in experiment [16] and in [17] was “inactive” each time.
